According to PubChem BioAssay (NCATS):
Inconclusive results are not listed. Entries that show only a call come without a potency. Active and inactive are the calls of the source. The call rests on the fitted dose curve; in most records, active means well fitted cell-killing curve with a large enough effect; inconclusive means small, poorly fitted or top-dose-only effect, or effect the other way; inactive means flat fitted curve, though single readings scatter. Peptide text beside a SMILES is read from it.

Assay: S16 Schwann cell viability assay (CellTiter-Glo assay) (AID 624031); further: nearly all actives have a fitted effect of over 70% in size
Settings: S16 rat Schwann cells viability, 24 h; series mostly up to 57.5 µM
Excerpt: Charcot-Marie-Tooth-Association [CMTA]
National Center for Advancing Translational Sciences [NCATS]
Charcot-Marie-Tooth (CMT) disease was first characterized by Jean-Martin Charcot and Pierre Marie in France and, independently, by Howard Henry Tooth in England in 1886. CMT is one of the most common inherited neurological diseases, affecting approximately 1 in 2,500 Americans. […] The most prevalent type of CMT is known as CMT1A and caused by a duplication of the PMP22 gene which leads to over-expression of this protein. PMP22 is a glycosylated intrinsic membrane protein accounting for 2-5% of the myelin protein content, and its over-expression results in demyelination and subsequently axonal loss.
A pair of cellular transcription-based assays was developed in the S16 rat Schwann cell lines (Hai, M., et al., 2002) stably transfected with orthogonal reporters - firefly luciferase (Fluc) and beta-lactamase (beta-Lac) - whose expression is driven by an intronic regulatory element of the PMP22 gene (Jones, E.A., et al., 2011) to recapitulate endogenous expression of PMP22. A comprehensive library of approved drugs, the NCGC Pharmaceutical Collection (Huang, R., et al., 2011), was screened in the cross-validating platform of the orthogonal reporter assays to identify drug modulators inhibitory towards PMP22 expression.
A set of counter-screens was devised to address non-specific activity of the library. An ATP-dependent CellTiter-Glo assay (developed by Promega Corp) was utilized to control cell viability. In addition, biochemical Fluc enzyme assay was performed to assess direct inhibition of the Fluc enzymatic activity.
Hai, M., Muja, N., DeVries, G.H., Quarles, R.H. and Patel, P.I. Comparative analysis of Schwann cell lines as model systems for myelin gene transcription studies. J Neurosci Res, 2002. 69(4): pp 497-508
Huang, R., Southall, N., Wang, Y., Yasgar A., Shinn P., Jadhav, A. , Nguyen, D.-T. and Austin, C.P., The NCGC pharmaceutical collection: a comprehensive resource of clinically approved drugs enabling repurposing and chemical genomics. Sci Transl Med, 2011. 3(80): p. 80ps16.
Native S16 cells were seeded in white solid-bottom 1536 well plates at between 500-750 cells/6uL in DMEM medium containing 10% FBS, w/o phenol red. After overnight incubation at 37 degree Celsius/5% C02, 23 nL of compounds or DMSO were delivered to each well using a pin tool, followed by 24h-incubation at 37 degree Celsius/5% C02. Then one volume of CellTiter-Glo assay reagent (Promega) was added to each well for cell viability measured by a ViewLux plate reader (PerkinElmer). The % activity was determined by normalizing to the average readings from wells containing no cells relative to DMSO-treated cells (0% Activity). The concentration-effect curves were then classified based on curve quality (r2), response magnitude and degree of measured activity.
Potency means the concentration at half of the fitted maximal effect.

| SMILES | Potency |
| --- | --- |
| O=C1c2ccccc2-c2n[nH]c3cccc1c23 | inactive |
| O=C(O)c1cccc(-c2noc(-c3ccccc3F)n2)c1 | inactive |
| Oc1ccc(OCc2ccccc2)cc1 | inactive |
| CNC[C@@H](O)[C@@H](O)[C@H](O)[C@H](O)CO | inactive |
| C[Se]CCC(N)C(=O)O (stereo not given) | inactive |
| NS(=O)(=O)c1cc(C(=O)O)c(NCc2ccco2)cc1Cl | inactive |
| COc1ccc(C2(C#N)CCC(C(=O)O)CC2)cc1OC1CCCC1 (stereo not given) | inactive |
| CCCOc1ccc2nc(NC(=O)OC)[nH]c2c1 | inactive |
| COc1cc(OC)c(C(=O)CCCN2CCCC2)c(OC)c1 | inactive |
| Cn1c(NCCN(CCO)CCCc2ccc([N+](=O)[O-])cc2)cc(=O)n(C)c1=O | inactive |
| CC(C)(S)[C@@H](N)C(=O)O | inactive |
| CCN(CCO)CCCC(C)Nc1ccnc2cc(Cl)ccc12 (stereo not given) | inactive |
| CS(=O)(=O)OCCCCOS(C)(=O)=O | inactive |
| Nc1ccn([C@@H]2O[C@H](CO)[C@@H](O)C2O)c(=O)n1 (stereo not given in full) | inactive |
| O=C(O)c1cccnc1Nc1cccc(C(F)(F)F)c1 | inactive |
| Cc1nc2n(c(=O)c1CCN1CCC(c3noc4cc(F)ccc34)CC1)CCCC2 | inactive |
| CC(C)[C@H](N)C(=O)OCCOCn1cnc2c(=O)[nH]c(N)nc21 | inactive |
| COC(=O)[C@H](Cc1ccccc1)NC(=O)[C@@H](N)CC(=O)O (H-Asp-Phe-OMe) | inactive |
| O=c1oc2cc(O)ccc2s1 | inactive |
| COCCCOc1ccnc(CS(=O)c2nc3ccccc3[nH]2)c1C (stereo not given) | inactive |

| SMILES | Potency |
| --- | --- |
| CCCc1cc(=O)[nH]c(=S)[nH]1 | inactive |
| CCC(C)(Oc1ccc(C2(c3ccc(OC(C)(CC)C(=O)O)cc3)CCCCC2)cc1)C(=O)O (stereo not given) | inactive |
| O=C(O)c1cn(-c2ccc(F)cc2)c2cc(N3CCNCC3)c(F)cc2c1=O | inactive |
| CCCCN(CCCC)CCC(O)c1cc2c(Cl)cc(Cl)cc2c2cc(C(F)(F)F)ccc12 (stereo not given) | inactive |
| Cc1cc2cc3c(C)cc(=O)oc3c(C)c2o1 | inactive |
| Nc1cc(C(Cl)=C(Cl)Cl)c(S(N)(=O)=O)cc1S(N)(=O)=O | inactive |
| O=C1CCc2ccc(OCCCCN3CCN(c4cccc(Cl)c4Cl)CC3)cc2N1 | 32.2 µM (active) |
| C[C@]12CCC(=O)C=C1CC[C@@H]1[C@H]2[C@@H](O)C[C@@]2(C)[C@H]1CC[C@]2(O)C(=O)CO | inactive |
| CC1(C)NC(=O)N(c2ccc([N+](=O)[O-])c(C(F)(F)F)c2)C1=O | inactive |
| c1ccc2[nH]c(-c3cscn3)nc2c1 | inactive |
| N=C(N=C(N)N)N1CCOCC1 | inactive |
| CCCCCCCCCCCCCCCCCCCCCCO | inactive |
| CC(C)c1ccc2oc3nc(N)c(C(=O)O)cc3c(=O)c2c1 | inactive |
| N[C@@H](Cc1cc(I)c(Oc2cc(I)c(O)c(I)c2)c(I)c1)C(=O)O | inactive |
| Cc1cc(C2CCCCC2)n(O)c(=O)c1 | inactive |
| COc1c2occc2cc2ccc(=O)oc12 | inactive |
| CCCCc1ccc2nc(NC(=O)OC)[nH]c2c1 | inactive |
| COC(=O)C1=C(C)NC(C)=C(C(=O)OCCCN2CCC(c3ccccc3)(c3ccccc3)CC2)C1c1cccc([N+](=O)[O-])c1 (stereo not given) | 16.1 µM (active) |
| COc1ccc2cc([C@H](C)C(=O)O)ccc2c1 | inactive |
| O=C(O)CCNC(=O)c1ccc(N=Nc2ccc(O)c(C(=O)O)c2)cc1 | inactive |
